Molecules are shown by their SMILES. “And” between values parts separate entries of the source, which are not always exact repeats. Equal entries are not always repeated. Results filed as inconclusive are left out. Where a structure was tested more than once in an assay, its records may differ in their call. The source made the active and inactive calls. How the source made its calls, unless noted: active means hit-call score of the fitted dose curve at least 0.9, where 1 is the maximum; inconclusive means response in the unintended direction; inactive means score below 0.9.

Read-out in assay [1]: Thyroid Hormone Responsive (THRSP), THRSP (gene 7069)
Nature of the assay: LTEA_HepaRG_THRSP: Life Technologies and Expression Analysis (LTEA) Assay for Thyroid Hormone Responsive (THRSP) using HepaRG (AID 2283536; active means hit-call score of the fitted dose curve at least 0.9, where 1 is the maximum; inactive means score below 0.9). The settings on record: mRNA level, 48 h; actives raise or lower the signal. The procedure, abridged: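 qRT-PCR read-out (Fluidigm TaqMan), housekeeping-normalized (ACTB/GAPDH/POLR2A). HepaRG, 48 h chemical exposure, 8-pt half-log series from 100 uM in 0.5% DMSO, duplicates. Bidirectional curve fit vs 0.5% DMSO baseline.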

Read-out in assay [2]: Cellular tumor antigen p53 (Homo sapiens) (UniProt P04637)
Nature of the assay: LTEA_HepaRG_TP53: Life Technologies and Expression Analysis (LTEA) Assay for Tumor Protein P53 (TP53) using HepaRG (AID 2283537; active means hit-call score of the fitted dose curve at least 0.9, where 1 is the maximum; inactive means score below 0.9). The following applies: mRNA level, 48 h; actives raise or lower the signal. The procedure, abridged: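 Read-out is TP53 transcript level by microfluidic qRT-PCR, normalised to three housekeeping genes and fitted bidirectionally against DMSO. Human HepaRG cells received compounds for 48 h, highest concentration 100 uM.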

Read-out in assay [3]: UDP glucuronosyltransferase (UGT1A1), UGT1A1 (gene 54658)
Put plainly: LTEA_HepaRG_UGT1A1: Life Technologies and Expression Analysis (LTEA) Assay for UDP glucuronosyltransferase (UGT1A1) using HepaRG (AID 2283538; active means hit-call score of the fitted dose curve at least 0.9, where 1 is the maximum; inactive means score below 0.9). The following applies: mRNA level, 48 h; actives raise or lower the signal. The procedure, abridged: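 UGT1A1 transcript level, measured by qRT-PCR with three housekeeping genes for normalization, after 48 h treatment of human HepaRG cells (0.5% DMSO, duplicates, up to 100 uM, half-log steps, 8 points). Curves fit both directions against DMSO baseline.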

Read-out in assay [4]: UDP glucuronosyltransferase (UGT1A6), UGT1A6 (gene 54578)
Put plainly: LTEA_HepaRG_UGT1A6: Life Technologies and Expression Analysis (LTEA) Assay for UDP glucuronosyltransferase (UGT1A6) using HepaRG (AID 2283539; active means hit-call score of the fitted dose curve at least 0.9, where 1 is the maximum; inactive means score below 0.9). The following applies: mRNA level, 48 h; actives raise or lower the signal. The procedure, abridged:
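Measures mRNA change in HepaRG hepatic cells exposed 48 h to chemicals (eight-point, maximum 100 uM, 0.5% DMSO vehicle) in serum-free induction medium. Expression normalized to endogenous controls; DMSO served as negative control and baseline.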

Read-out in assay [5]: X-box binding protein 1 (XBP1), XBP1 (gene 7494)
Nature of the assay: LTEA_HepaRG_XBP1: Life Technologies and Expression Analysis (LTEA) Assay for X-box binding protein 1 (XBP1) using HepaRG (AID 2283540; active means hit-call score of the fitted dose curve at least 0.9, where 1 is the maximum; inactive means score below 0.9). The settings on record: mRNA level, 48 h; actives raise or lower the signal. The procedure, abridged:
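Eight concentrations (half-log, highest 100 uM, 0.5% DMSO) tested in duplicate on HepaRG cells over 48 h in serum-free induction medium; qRT-PCR of XBP1 normalised to ACTB, GAPDH, POLR2A.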

A short description of assay [6]: LTEA_HepaRG_LDH_cytotoxicity: Cytotoxicity Assessment in the Life Technologies and Expression Analysis (LTEA) Assay (AID 2283563).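 On AC50: LDH activity released into spent culture medium as a marker of cell death.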 The procedure, abridged:
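Spent-medium LDH after 48 h chemical exposure of HepaRG cells in serum-free induction medium; eight concentrations, half-log dilutions from 100 uM, duplicate wells, fitted upward relative to 0.5% DMSO.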

Assay [7] concerns the target Cellular tumor antigen p53 (Homo sapiens) (UniProt P04637). Put plainly: TOX21_p53_BLA_p3_ratio: Tox21 HCT-116 p53 Agonism Beta-lactamase Assay, Ratio, Phase 3 (AID 2283596). The procedure, abridged: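 Cells were seeded at 4000/well, rested 5 h at 37C, then dosed with DMSO compound solutions (217-fold dilution) for 16 h. CCF4-AM substrate was loaded for 2 h at room temperature, and the 460/530 nm emission ratio was fitted for gain of signal versus DMSO.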

Assay [8] is described as follows: TOX21_p53_BLA_p4_viability: Viability Assessment in the Tox21 HCT-116 p53 Agonism Beta-lactamase Assay, Phase 4 (AID 2283597).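 Further: hits lower the luminescence signal meaning cytotoxicity.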 The procedure, abridged: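 In this multiplexed secondary endpoint, HCT116 cells (4000 per well, compound at 5 h, 16 h treatment) received CellTiter-Glo after the beta-lactamase read. Luminescence after 30 min RT reflects ATP, and falling signal marks cytotoxicity.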

For assay [9], the target named is Cellular tumor antigen p53 (Homo sapiens) (UniProt P04637). Put plainly: TOX21_p53_BLA_p5_ratio: Tox21 HCT-116 p53 Agonism Beta-lactamase Assay, Ratio, Phase 5 (AID 2283599). In a few lines:
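HCT-116 p53-bla cells (4000/well) plated 5 h, dosed with compound (217-fold DMSO dilution) for 16 h at 37 C; CCF4-AM substrate 2 h at room temperature. Activity is the 460/530 nm emission ratio (405 nm excitation), fitted in gain-of-signal direction versus DMSO.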

Assay [10] in a line: Tanguay_ZF_120hpf_MORT_legacy: (Legacy) Oregon State University Tanguay Lab 120 Hour Post-fertilization zebrafish Assay for Mortality (AID 2283633). The procedure, abridged: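 Single dechorionated Tropical 5D embryos were held with test chemical (0.64% DMSO final) from 6 to 120 hpf at 28C under foil. Deaths at 24 or 120 hpf were recorded as binary calls, analysed for increase over DMSO controls.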

Assay [11] can be described thus: Tanguay_ZF_120hpf_YSE_legacy: (Legacy) Oregon State University Tanguay Lab 120 Hour Post-fertilization zebrafish Assay for Yolk Sac Edema (AID 2283634). The procedure, abridged:
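Single dechorionated embryos were held in sealed plates at 28C with test chemical (0.64% DMSO final) from 6 hpf until 120 hpf. Edema of the yolk sac was then recorded as a binary endpoint; non-mortality endpoints were skipped for dead embryos.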

Assay [12] in a line: Tanguay_ZF_120hpf_EYE_legacy: (Legacy) Oregon State University Tanguay Lab 120 Hour Post-fertilization zebrafish Assay for Eye Malformation (AID 2283636).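 Further: binary presence or absence of eye malformation scored by brightfield in 120 hpf larvae.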 The procedure, abridged: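 5D wild-type embryos, pronase-dechorionated at 4 hpf; static exposure 6–120 hpf, 28C, dark; DMSO 0.64% final; 5uM trimethyltin chloride positive control. Binary eye-defect scoring at 120 hpf; dead embryos not scored.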

Assay [13] in a line: Tanguay_ZF_120hpf_SNOU_legacy: (Legacy) Oregon State University Tanguay Lab 120 Hour Post-fertilization zebrafish Assay for Snout Malformation (AID 2283637). In a few lines: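 Binary brightfield scoring of snout malformation at 120 hpf. Dechorionated 5D wild-type embryos, one per well, static exposure from 6 hpf at 28C, sealed and dark; final DMSO 0.64% (vol/vol), DMSO as baseline; 5uM trimethyltin chloride positive control.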

Assay [14] is described as follows: TOX21_p53_BLA_p2_viability: Viability Assessment in the Tox21 HCT-116 p53 Agonism Beta-lactamase Assay, Phase 2 (AID 2283591).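 Further: compound exposure lasted 16 h at 37 °C; actives lower the ATP signal meaning cytotoxicity.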 In a few lines:
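HCT116 p53-bla cells, 4000/well, dosed after 5 h plating (217-fold dilution of DMSO stocks) and incubated 16 h at 37C. Viability taken as cellular ATP by CellTiter-Glo luminescence after 30 min RT; signal loss marks cytotoxicity.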

Assay [15] concerns the target Cellular tumor antigen p53 (Homo sapiens) (UniProt P04637). Nature of the assay: TOX21_p53_BLA_p2_ratio: Tox21 HCT-116 p53 Agonism Beta-lactamase Assay, Ratio, Phase 2 (AID 2283592). The procedure, abridged: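 DMSO-normalized, positive-direction endpoint derived from the 460 nm/530 nm FRET ratio in HCT116 p53 beta-lactamase reporter cells exposed 16 h at 37C and loaded with CCF4-AM for 2 h.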

A short description of assay [16]: TOX21_p53_BLA_p3_viability: Viability Assessment in the Tox21 HCT-116 p53 Agonism Beta-lactamase Assay, Phase 3 (AID 2283593).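 Further: cells exposed to compound for 16 h before reading.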 The procedure, abridged:
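HCT116 cells, 4000/well, dosed 5 h after plating by pin transfer (217-fold dilution from DMSO stock) and incubated 16 h at 37C, 5% CO2. Viability read as ATP luminescence with CellTiter-Glo after 30 min at room temperature.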

Assay [17] can be described thus: TOX21_p53_BLA_p5_viability: Viability Assessment in the Tox21 HCT-116 p53 Agonism Beta-lactamase Assay, Phase 5 (AID 2283600). In a few lines: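 Here cell health was gauged by ATP levels in wells holding 4000 cells, each treated 16 h with DMSO-delivered compounds at 217-fold dilution; reduced luminescence marked toxicity.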
In assay [18] the target is Cellular tumor antigen p53 (Homo sapiens) (UniProt P04637). Nature of the assay: TOX21_p53_BLA_p4_ratio: Tox21 HCT-116 p53 Agonism Beta-lactamase Assay, Ratio, Phase 4 (AID 2283601). The procedure, abridged: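 HCT-116 p53 beta-lactamase reporter cells (4000/well) preincubated 5 h, then compound (217-fold dilution of DMSO stock) for 16 h at 37C. CCF4-AM substrate added 2 h at room temperature; 460/530 nm emission ratio fitted upward versus DMSO.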

Assay [19] in a line: Tanguay_ZF_120hpf_AXIS_legacy: (Legacy) Oregon State University Tanguay Lab 120 Hour Post-fertilization zebrafish Assay for Body Axis Malformation (AID 2283635). The procedure, abridged:
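Each dechorionated embryo was exposed alone from 6 hpf, with DMSO at 0.64% (vol/vol) and trimethyltin chloride 5 uM as positive control. Axis malformation was recorded at 120 hpf unless the embryo had died.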

Assay [20] can be described thus: ATG_XTT_Cytotoxicity: Cytotoxicity Assessment in the Attagene TRANS-FACTORIAL HepG2 Assay (AID 2283584). In a few lines: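 24 h chemical exposure of reporter-transfected HepG2; XTT signal loss vs DMSO indicates cytotoxicity.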

Sequence of Cellular tumor antigen p53 (Homo sapiens) (P04637 whole entry, looked up): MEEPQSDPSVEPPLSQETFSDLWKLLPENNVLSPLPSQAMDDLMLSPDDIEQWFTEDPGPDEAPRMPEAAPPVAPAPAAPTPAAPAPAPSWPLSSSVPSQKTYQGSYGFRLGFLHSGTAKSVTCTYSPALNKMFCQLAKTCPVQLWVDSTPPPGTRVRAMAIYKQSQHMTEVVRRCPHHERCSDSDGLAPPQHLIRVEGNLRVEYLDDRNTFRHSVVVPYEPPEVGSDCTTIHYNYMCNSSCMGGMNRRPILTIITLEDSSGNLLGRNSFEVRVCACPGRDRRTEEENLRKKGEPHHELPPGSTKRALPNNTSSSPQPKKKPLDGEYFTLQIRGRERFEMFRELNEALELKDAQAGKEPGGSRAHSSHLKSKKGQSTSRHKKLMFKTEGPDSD

Consider `Oc1ccc2c(c1)OC[C@@H](N1CCC(O)(c3ccc(F)cc3)CC1)[C@H]2O`, for which the compound was classed as inactive in [1], in assay [2], in assay [3], in assay [4], in assay [5] and in [6]. In addition, the result in [7], in assay [8], in [9], in assay [10], in assay [11] and in assay [12] was inactive. Moreover, the call in assay [13] was inactive.

`CC(=O)Oc1ccccc1C(=O)O`: the outcome in [2], in assay [3], in assay [4], in assay [5], in assay [6] and in assay [14] was inactive. Moreover, the result in assay [15], in assay [16], in [7], in [8], in assay [9] and in assay [17] was inactive. The outcome in assay [18], in [10], in assay [11], in assay [19] and in [13] was inactive.

In the case of `NC(=O)Cn1c(=O)cc(CCN2CCN(c3nccc4sccc34)CC2)c2ccc(F)cc21`, the AC50 is 50 µM (active) in assay [1], 50 µM (active) in assay [2], 12.6 µM (active) in assay [3] and 77 µM (active) in assay [5]. Besides, the compound was called inactive in assay [6], in assay [15], in [16], in [8], in [10] and in assay [11]. Besides, the outcome in assay [19], in assay [12] and in assay [13] was inactive.

`COc1ccc(S(=O)(=O)N2C(=O)[C@@](c3ccccc3OC)(N3C[C@H](O)C[C@H]3C(=O)N(C)C)c3cc(Cl)ccc32)c(OC)c1`: the AC50 is 19.5 µM (active) in assay [1]; 22.7 µM (active) in assay [2]; 34.8 µM (active) in assay [3]; 79.5 µM (active) in assay [6]; 86.3 µM (active) in assay [14]; 67.7 µM (active) in assay [8]. For the same compound, the AC50 in assay [9] was 75 µM (active); in assay [17] it was 77.4 µM (active); in assay [18], 86.6 µM (active). Besides, the call in assay [5], in assay [7], in assay [10], in [11], in [19] and in assay [12] was inactive. In addition, the outcome in assay [13] was inactive.

Regarding `C[Si]1(C)O[Si](C)(C)O[Si](C)(C)O[Si](C)(C)O1`, the compound was classed as inactive in [1], in assay [2], in assay [3], in assay [5], in assay [6] and in [14]. The outcome in [16], in [9], in assay [18], in assay [10], in assay [11] and in [19] was inactive. Also, the result in assay [12] and in assay [13] was inactive.

On to `COc1cccc2c1C(=O)c1c(O)c3c(c(O)c1C2=O)C[C@@](O)(C(=O)CO)C[C@@H]3O[C@H]1C[C@H](N)[C@H](O)[C@H](C)O1`, for which the call in assay [20], in [14] and in assay [16] was inactive. Also, the half-maximal activity concentration (AC50) is 98.2 nM (active) and 390 nM (active) in assay [15]; 0.401 µM (active) in assay [7]; 238 nM (active) and 422 nM (active) in [9]; 211 nM (active) and 437 nM (active) in assay [18].

For the compound `Cc1ccc2ncccc2c1`, the compound was classed as inactive in [1], in [2], in assay [3], in [5], in [6] and in assay [20]. The outcome in [7], in assay [8], in assay [9], in assay [17], in [18] and in assay [10] was inactive. The compound was called inactive in [11], in assay [19], in [12] and in assay [13].

For the compound `O=c1c(O)c(-c2ccc(O)c(O)c2)oc2cc(O)cc(O)c12`, the call in assay [1], in assay [2], in [5], in assay [6], in assay [14] and in assay [16] was inactive. In addition, the call in assay [8], in assay [17], in [10], in assay [11], in assay [19] and in [13] was inactive. Further, the AC50 in assay [3] is 0.322 µM (active); in assay [8], 34.7 µM (active); in assay [9], 44.4 µM (active) [middle of 4 runs]; in [18], 22.8 µM (active) [middle of 4 runs].

One may read the AC50 as the concentration giving half of the maximal activity seen.
